A short description of assay [1]: binders of probe aFSTL3 on microarray, primary screen, stem cell growth factor project, biochemical, small-molecule microarray, fluorescence 635/667 (AID 1064).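 Further: measures binding of the biotinylated anti-FSTL3 antibody to printed compounds.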 Conditions: higher = more signal.
A short description of assay [2]: binders from COS7 lysate, DM2A8 probe, primary screen, torsin A project, cell lysate, small-molecule microarray, fluorescence 635/667 (AID 1065). As to conditions: higher = more signal, COS7 lysate expressing mutant human TOR1A.
The nature of assay [3]: binders of probe aFGF2 on microarray, primary screen, stem cell growth factor project, biochemical, small-molecule microarray, fluorescence 635/667 (AID 1067).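 Further: measures binding of biotinylated aFGF2 protein to printed compounds on slides; z-score merges feature fluorescence and signal-to-noise across triplicate slides.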 As to conditions: higher = more signal.
Assay [4] is described as follows: binders of probe aFGF10 on microarray, primary screen, stem cell growth factor project, biochemical, small-molecule microarray, fluorescence 635/667 (AID 1071).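 Further: score merges 667 nm spot intensity and signal to noise from triplicate slides.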 Conditions: higher = more signal.
In assay [5] the target is Neurogenic locus notch homolog protein 2 (Homo sapiens) (UniProt Q04721). The assay can be described thus: Notch2 binders on small-molecule microarrays, primary screen, biochemical, small-molecule microarray, 635 nm fluorescence, stem cell growth factors (AID 1073). Conditions: Notch2 binding, higher = more signal.
Assay [6] has as its target Pro-neuregulin-1, membrane-bound isoform (Homo sapiens) (UniProt Q02297). Put plainly: NRG1 binders on small-molecule microarrays, primary screen, psychiatric disease protein project, biochemical, small-molecule microarray, fluorescence 635/667 (AID 1075).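 Further: score combines 667 nm spot fluorescence with signal to noise.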 Conditions: NRG1 binding, 635 nm fluorescence, higher = more signal.
Assay [7] has as its system Neuregulin-1 EGF-like domain. Put plainly: binders of neuregulin-1 EGF-like domain, primary screen, biochemical, small-molecule microarray, 635 nm fluorescence (AID 1081).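 Further: binding of the protein to compounds printed on small-molecule microarray slides.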 As to conditions: small-molecule microarray binding, higher = more signal.
A short description of assay [8]: FRG1 promoter luciferase signal modulators, primary screen, FRG1 inhibition for FSHD, cell-based, C2C12 myotubes, firefly/Renilla luciferase, luminescence (AID 1084). As to conditions: higher = more signal, called active from +8 up or from −8 down.
The nature of assay [9]: binders of probe aFST on microarray, primary screen, stem cell growth factor project, biochemical, small-molecule microarray, fluorescence 635/667 (AID 1086).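 Further: score merges 667 nm fluorescence with signal-to-noise of each printed compound spot.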 As to conditions: higher = more signal.
The nature of assay [10]: binders of probe aHhip on microarray, primary screen, stem cell growth factor project, biochemical, small-molecule microarray, fluorescence 635/667 (AID 1087).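 Further: score merges spot fluorescence at 667nm with spot signal to noise ratio.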 As to conditions: higher = more signal.
In assay [11] the test system is PRMT1 (protein arginine N-methyltransferase 1). The assay can be described thus: PRMT1 binders on small-molecule microarrays, primary screen, biochemical, small-molecule microarray, 635 nm fluorescence (AID 1088).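 Further: binding of Prmt1 protein to compounds spotted on small-molecule microarray slides.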 Conditions: small-molecule microarray binding, higher = more signal.
Assay [12] is described as follows: yeast growth modulation, basal conditions, primary screen, YJM789 clinical isolate, OD600, 24 h (AID 1089).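 Further: growth of clinical yeast isolate S. cerevisiae YJM 789 seeded 1000 cells per well; test concentration not given here.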 Conditions: S. cerevisiae YJM789 growth, higher = more signal, called active from +8 up or from −8 down.
Assay [13] in a line: fission yeast growth modulation, primary screen, strain 972, OD600, 24 h, no modulator (AID 1090).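 Further: basal condition with compound alone and no growth modifier present; test concentration not given here.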 Conditions: S. pombe 972 growth, higher = more signal, called active from +8 up or from −8 down.
A short description of assay [14]: S. cerevisiae growth modulation with rapamycin, primary screen, strain BY4716, OD600, 96 h (AID 1091). Further: test concentration not given here. Conditions: higher = more signal, called active from +8 up or from −8 down.
The target in assay [15] is Torsin-1A-interacting protein 2 (Homo sapiens) (UniProt Q8NFQ8). The assay can be described thus: LULL1 binders on small-molecule microarray, primary screen, cell lysate, human LULL1 lysate, 635/667 nm fluorescence (AID 1092).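 Further: probe is lysate of COS7 cells overexpressing human LULL1; score merges per-feature 667 nm fluorescence with signal-to-noise.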 As to conditions: hLULL1 lysate binding, 635 nm fluorescence, higher = more signal.
A short description of assay [16]: E. coli growth modulation, two-sided OD650, primary screen, E. coli filamentation project, strain DRC41, 24 h (AID 1093).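 Further: MC1000 strain lacking acrAB efflux and sulA so SOS filamentation is blocked; test concentration not given here.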 As to conditions: OD650, 24 h, higher = more signal, called active from +8 up or from −8 down.
Assay [17] can be described thus: small-molecule microarray binders of probe aLefty2, primary screen, biochemical, biotinylated probe, 635/667 nm fluorescence (AID 1094).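 Further: score merges spot fluorescence near 667 nm with spot signal-to-noise ratio.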 Conditions: higher = more signal.
For assay [18], the system named is Noggin (protein binding on small-molecule microarray). Put plainly: Noggin binders on small-molecule microarray, primary screen, biochemical, 635/667 nm fluorescence (AID 1095).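 Further: score merges 667 nm feature fluorescence with signal to noise over triplicate slides.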 Conditions: 635 nm fluorescence, higher = more signal.
The target of assay [19] is Neurogenic locus notch homolog protein 3 (Homo sapiens) (UniProt Q9UM47). The assay can be described thus: NOTCH3 binders on small-molecule microarray, primary screen, biochemical, 635/667 nm fluorescence (AID 1096). Conditions: NOTCH3 binding, 635 nm fluorescence, higher = more signal.
Assay [20] is described as follows: small-molecule microarray binders of probe aEGFR, primary screen, biochemical, biotinylated probe, 635/667 nm fluorescence (AID 1097).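 Further: probe is a biotinylated anti-EGFR antibody binding compounds printed on slides; score combines fluorescence near 667 nm and signal to noise of each spot.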 As to conditions: higher = more signal.

Consider five molecules from PubChem BioAssay.

Molecules are shown by their SMILES. Calls of active or inactive are those of the source.

Torsin-1A-interacting protein 2 (Homo sapiens), sequence (Q8NFQ8 whole entry, looked up): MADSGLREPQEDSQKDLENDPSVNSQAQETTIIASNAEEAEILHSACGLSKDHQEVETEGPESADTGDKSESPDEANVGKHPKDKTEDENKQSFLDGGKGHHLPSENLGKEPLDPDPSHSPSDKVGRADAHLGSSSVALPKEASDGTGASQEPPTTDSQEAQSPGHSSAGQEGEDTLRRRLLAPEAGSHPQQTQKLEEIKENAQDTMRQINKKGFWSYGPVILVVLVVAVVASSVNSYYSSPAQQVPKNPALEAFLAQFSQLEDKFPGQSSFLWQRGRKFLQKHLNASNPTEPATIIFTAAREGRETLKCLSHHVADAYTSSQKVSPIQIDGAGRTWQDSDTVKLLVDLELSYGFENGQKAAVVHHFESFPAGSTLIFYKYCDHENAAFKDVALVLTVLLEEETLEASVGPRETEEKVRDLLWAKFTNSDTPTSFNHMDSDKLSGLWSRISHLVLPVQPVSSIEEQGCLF
Neurogenic locus notch homolog protein 2 (Homo sapiens), sequence (Q04721 whole entry, looked up, canonical isoform): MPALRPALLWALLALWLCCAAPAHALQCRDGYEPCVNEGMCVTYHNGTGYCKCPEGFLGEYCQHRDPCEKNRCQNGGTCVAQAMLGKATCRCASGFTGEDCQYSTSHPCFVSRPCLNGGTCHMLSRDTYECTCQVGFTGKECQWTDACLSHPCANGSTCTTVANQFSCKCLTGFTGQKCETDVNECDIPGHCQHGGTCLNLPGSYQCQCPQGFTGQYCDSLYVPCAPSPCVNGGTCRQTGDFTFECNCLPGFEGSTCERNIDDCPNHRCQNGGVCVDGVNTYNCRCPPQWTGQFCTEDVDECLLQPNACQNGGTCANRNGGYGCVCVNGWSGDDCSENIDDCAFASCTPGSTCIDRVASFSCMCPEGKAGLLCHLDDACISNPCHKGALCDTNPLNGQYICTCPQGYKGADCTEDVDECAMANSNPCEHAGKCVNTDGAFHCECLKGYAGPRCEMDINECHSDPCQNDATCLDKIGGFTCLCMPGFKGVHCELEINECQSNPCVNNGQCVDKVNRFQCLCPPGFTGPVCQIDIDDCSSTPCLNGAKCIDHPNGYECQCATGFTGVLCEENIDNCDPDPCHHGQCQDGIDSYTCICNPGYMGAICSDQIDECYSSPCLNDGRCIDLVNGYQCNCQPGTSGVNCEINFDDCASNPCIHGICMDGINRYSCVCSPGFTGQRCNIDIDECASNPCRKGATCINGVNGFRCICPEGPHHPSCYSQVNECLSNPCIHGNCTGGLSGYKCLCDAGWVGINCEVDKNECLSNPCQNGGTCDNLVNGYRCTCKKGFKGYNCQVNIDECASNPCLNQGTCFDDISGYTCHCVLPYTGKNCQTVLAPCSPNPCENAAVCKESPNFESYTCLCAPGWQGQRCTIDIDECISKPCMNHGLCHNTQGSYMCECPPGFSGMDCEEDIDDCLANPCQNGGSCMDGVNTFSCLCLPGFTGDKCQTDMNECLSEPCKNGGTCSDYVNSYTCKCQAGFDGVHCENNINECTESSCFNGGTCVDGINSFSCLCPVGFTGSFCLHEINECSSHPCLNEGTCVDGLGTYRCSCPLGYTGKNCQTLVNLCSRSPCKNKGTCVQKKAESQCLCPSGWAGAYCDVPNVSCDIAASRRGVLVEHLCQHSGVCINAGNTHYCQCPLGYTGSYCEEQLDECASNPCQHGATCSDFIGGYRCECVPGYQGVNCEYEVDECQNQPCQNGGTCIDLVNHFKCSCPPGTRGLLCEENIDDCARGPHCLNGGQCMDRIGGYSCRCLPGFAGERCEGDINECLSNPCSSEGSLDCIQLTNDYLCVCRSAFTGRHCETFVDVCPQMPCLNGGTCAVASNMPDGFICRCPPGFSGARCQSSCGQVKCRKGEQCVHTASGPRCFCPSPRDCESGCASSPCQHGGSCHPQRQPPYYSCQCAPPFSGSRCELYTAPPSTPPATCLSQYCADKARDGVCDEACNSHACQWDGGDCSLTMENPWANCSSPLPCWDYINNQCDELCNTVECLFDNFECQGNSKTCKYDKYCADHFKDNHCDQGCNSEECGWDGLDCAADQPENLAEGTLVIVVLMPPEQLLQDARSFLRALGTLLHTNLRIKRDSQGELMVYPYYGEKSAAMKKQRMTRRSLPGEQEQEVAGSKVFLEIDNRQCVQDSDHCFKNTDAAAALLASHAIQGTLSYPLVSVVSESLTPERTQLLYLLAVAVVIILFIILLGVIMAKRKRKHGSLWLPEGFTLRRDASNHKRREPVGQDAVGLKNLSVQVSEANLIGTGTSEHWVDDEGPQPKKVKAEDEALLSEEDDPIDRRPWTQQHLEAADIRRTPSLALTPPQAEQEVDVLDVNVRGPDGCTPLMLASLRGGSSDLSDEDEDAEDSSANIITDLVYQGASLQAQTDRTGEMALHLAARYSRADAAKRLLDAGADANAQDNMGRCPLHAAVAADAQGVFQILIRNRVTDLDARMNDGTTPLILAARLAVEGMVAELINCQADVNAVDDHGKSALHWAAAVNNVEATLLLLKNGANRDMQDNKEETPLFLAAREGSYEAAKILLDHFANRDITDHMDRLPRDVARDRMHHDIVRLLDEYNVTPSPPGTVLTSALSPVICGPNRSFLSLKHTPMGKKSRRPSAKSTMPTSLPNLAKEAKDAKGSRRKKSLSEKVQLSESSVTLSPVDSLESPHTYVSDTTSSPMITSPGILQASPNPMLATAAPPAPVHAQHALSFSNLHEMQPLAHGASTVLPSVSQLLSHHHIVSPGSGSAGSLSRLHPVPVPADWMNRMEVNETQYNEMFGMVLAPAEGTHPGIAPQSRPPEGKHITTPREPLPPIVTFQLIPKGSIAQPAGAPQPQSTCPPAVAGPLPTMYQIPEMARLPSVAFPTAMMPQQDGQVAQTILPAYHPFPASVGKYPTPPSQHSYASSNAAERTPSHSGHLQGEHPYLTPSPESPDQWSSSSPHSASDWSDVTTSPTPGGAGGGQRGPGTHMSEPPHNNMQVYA
Pro-neuregulin-1, membrane-bound isoform (Homo sapiens), sequence (Q02297 whole entry, looked up, the tested form may be a part, canonical isoform): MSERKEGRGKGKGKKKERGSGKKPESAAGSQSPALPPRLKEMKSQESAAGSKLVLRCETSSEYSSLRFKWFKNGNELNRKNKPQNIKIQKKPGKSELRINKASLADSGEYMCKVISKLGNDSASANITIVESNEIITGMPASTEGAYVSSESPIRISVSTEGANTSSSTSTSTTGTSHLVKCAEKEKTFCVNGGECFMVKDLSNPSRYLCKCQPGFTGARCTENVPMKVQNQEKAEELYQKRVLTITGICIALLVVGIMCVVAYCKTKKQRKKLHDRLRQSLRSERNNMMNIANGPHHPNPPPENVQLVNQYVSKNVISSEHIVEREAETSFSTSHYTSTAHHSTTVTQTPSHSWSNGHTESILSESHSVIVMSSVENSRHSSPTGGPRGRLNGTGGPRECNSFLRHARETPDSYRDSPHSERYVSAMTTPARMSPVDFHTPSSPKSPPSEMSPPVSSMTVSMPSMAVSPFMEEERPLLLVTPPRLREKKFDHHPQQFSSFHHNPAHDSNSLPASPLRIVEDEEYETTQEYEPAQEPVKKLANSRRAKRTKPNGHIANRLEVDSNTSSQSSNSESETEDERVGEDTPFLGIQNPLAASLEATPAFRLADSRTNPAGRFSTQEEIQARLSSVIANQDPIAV

As to `COC(=O)[C@@]1(Cc2ccccc2)[C@H]2c3cc(C(=O)N(C)C)n(Cc4ccccc4)c3C[C@H]2CN1C(=O)c1ccccc1`, the composite z-score was 0.0252 in [1]; -0.705 in assay [2]; 0.274 in assay [3]; 0.747 in [4]; 1.67 in [5]; 0.614 in assay [6]. The composite z-score in [7] is 1.26; in [9], 0.856; in assay [10] it was 0.896; in assay [11] it was -0.361; in [15], 2.59; in assay [17], 0.434. Also, the composite z-score in assay [18] turned out to be 0.018; in assay [19] it was 0.85; in assay [20], 0.291. The z-score was 0.273 (inactive) in [8]; 0.84 (inactive) in assay [12]; 1.74 (inactive) in assay [13]; 1.51 (inactive) in [14]; -0.813 (inactive) in assay [16].

As to `CCCC[C@@H]1C[C@H]1[C@@H](NC(=O)c1ccccc1)c1ccccc1`, the composite z-score is 0.343 in [1]; -0.0895 in assay [2]; 0.15 in assay [3]; 0.14 in assay [4]; 0.18 in assay [5]; -0.392 in assay [6]. The composite z-score in assay [7] was -0.303; in [9], 1.14; in [10], 2.02; in assay [11], -0.352; in [15] it was 0.981; in assay [17], 0.302. For the same molecule, the composite z-score is 0.226 in [18], 0.571 in [19] and 0.104 in assay [20]. The z-score in assay [8] was -0.0327 (inactive); in assay [12], 0.588 (inactive); in [13], 1.02 (inactive); in [14] it was 1.54 (inactive); in assay [16], -0.404 (inactive).

Consider `O=C1C2C=CC(C(O)c3ccc(B(O)O)cc3)N(Nc3ccc([N+](=O)[O-])cc3)C2C(=O)N1c1ccccc1` (stereo not given), for which the composite z-score is -0.28 in assay [1]; 0.378 in assay [2]; 0.0121 in assay [3]; 0.84 in assay [4]; 1.46 in assay [5]; 1.56 in assay [6]. Also, the composite z-score is 1.05 in assay [7]; 1.25 in [9]; -0.236 in [10]; 1.26 in assay [11]; 2.54 in assay [15]; 0.143 in assay [17]. For the same molecule, the composite z-score in assay [18] was found to be 0.288; in [19] it was 1.03; in [20], 0.105. Besides, the z-score in assay [8] was 0.663 (inactive); in [12], -26.5 (active); in assay [13], -16.1 (active); in assay [14] it was 0.847 (inactive); in assay [16], -0.465 (inactive).

Turning to `CCCC[C@@H]1C[C@H]1[C@@H](NC(=O)c1ccco1)c1ccccc1`, the composite z-score is 1.29 in assay [1]; -0.52 in assay [2]; -0.171 in [3]; -0.511 in assay [4]; -2.22 in [5]; -0.44 in [6]. The composite z-score in [7] was -0.454; in [9], -0.945; in assay [10] it was -0.0275; in [11], -0.206; in assay [15], -0.832; in assay [17] it was -0.121. Also, the composite z-score in [18] was -1.77; in [19], -0.716; in assay [20], -0.25. Besides, the z-score in [8] is -0.192 (inactive); in [12] it was -0.867 (inactive); in assay [13] it was -15.3 (active); in assay [14], -0.0654 (inactive); in assay [16], -1.61 (inactive).

As for `C=CCOC(=O)[C@@H]1[C@H]2C(=O)O[C@H](c3ccccc3)[C@H](c3ccccc3)N2[C@H](c2ccc(OCCOC(=O)[C@H]3C[C@H]4C(=O)N[C@@H](CCCC[N+](C)(C)C)C(=O)N4[C@H]3c3cccc(OCCO)c3)cc2)[C@@]12C(=O)Nc1ccc(I)cc12`, the composite z-score is -0.542 in assay [1]; 0.391 in assay [2]; -0.0824 in [3]; 0.651 in assay [4]; 0.827 in [5]; -0.306 in assay [6]. For the same molecule, the composite z-score in [7] was 1.17; in [9], 0.166; in assay [10], 0.154; in assay [11], 1.59; in assay [15] it was 2.34; in [17], 0.0631. In addition, the figures for the composite z-score in assay [18], in [19] and in assay [20] were 1.45, 1.13 and 0.0527, respectively. The z-score in assay [8] is 0.179 (inactive); in assay [12], 0.904 (inactive); in assay [13], 1.04 (inactive); in [14], 4.48 (inactive); in assay [16] it was 0.254 (inactive).
